Assay results from the supplement of paper PMC10849652.
The full data set covers some 7,900 targets. This sample favours those with a hit. About 0.6% of all pairs of compound and target were hits.

Key:
Experiment in all cases: log2 fold change, soluble protein after heating vs DMSO (PISA); higher = thermal stabilisation; K562 cells, 10 uM, 30 min; active = over 0.2 and 3.5 SD of the protein, either way, in both replicates (recomputed)
bafetinib = compound: Cc1ccc(NC(=O)c2ccc(CN3CC[C@H](N(C)C)C3)c(C(F)(F)F)c2)cc1Nc1nccc(-c2cncnc2)n1 [bafetinib]
In short: (§1)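 Values are thermal stability changes relative to control samples and are taken from duplicates. They are stated as log2 fold changes. Before quantification by TMTpro 16plex LC-MS/MS with equalised channel sums, K562 cells at 2×10^6 cells/mL were treated with 10 μM compound for 30 min, heated in aliquots for 3 min across 48°C-58°C, pooled, extracted in PBS with 0.5% NP-40 at 4°C, and centrifuged at 21,000xg for 90 min to give the soluble supernatant.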

[1] = compound: Cc1cccc(CC(=O)N2CCc3c2ccc(-c2cn(C)c4ncnc(N)c24)c3F)n1
In short: as §1

nilotinib = compound: Cc1cn(-c2cc(NC(=O)c3ccc(C)c(Nc4nccc(-c5cccnc5)n4)c3)cc(C(F)(F)F)c2)cn1 [nilotinib]
In short: as §1

[2] = compound: Cc1nc(Nc2n[nH]c3c2CN(C(=O)N[C@H](CN(C)C)c2ccccc2)C3(C)C)c2sccc2n1
In short: as §1

dasatinib = compound: Cc1nc(Nc2ncc(C(=O)Nc3c(C)cccc3Cl)s2)cc(N2CCN(CCO)CC2)n1 [dasatinib]
In short: as §1

[3] = compound: Cc1ncc(-c2ccnc(Nc3ccc(S(C)(=O)=O)cc3)n2)n1C(C)C
In short: as §1

[4] = compound: Cn1cc(-c2ccc3c(c2)CCN3C(=O)Cc2cccc(C(F)(F)F)c2)c2c(N)ncnc21
In short: as §1

[5] = compound: Cn1cc(-c2ccc3nnc(C(F)(F)c4ccc5ncccc5c4)n3n2)cn1
In short: as §1

tipifarnib = compound: Cn1cncc1[C@@](N)(c1ccc(Cl)cc1)c1ccc2c(c1)c(-c1cccc(Cl)c1)cc(=O)n2C [tipifarnib]
In short: as §1

mubritinib = compound: FC(F)(F)c1ccc(/C=C/c2nc(COc3ccc(CCCCn4ccnn4)cc3)co2)cc1 [mubritinib]
In short: as §1

[6] = compound: NC(=O)Nc1cc(-c2cccc(F)c2)sc1C(=O)N[C@H]1CCCNC1
In short: as §1

[7] = compound: NC(=O)c1cnc(N[C@@H]2CCCC[C@@H]2N)nc1Nc1cccc(-n2nccn2)c1
In short: as §1

[8] = compound: NC1(c2ccc(-c3nc4ccn5c(=O)[nH]nc5c4cc3-c3ccccc3)cc2)CCC1
In short: as §1

[9] = compound: NCC(=O)Nc1ccc(-n2nc(C(F)(F)F)cc2-c2ccc3c(ccc4ccccc43)c2)cc1
In short: as §1

entinostat = compound: Nc1ccccc1NC(=O)c1ccc(CNC(=O)OCc2cccnc2)cc1 [entinostat]
In short: as §1

vorinostat = compound: O=C(CCCCCCC(=O)Nc1ccccc1)NO [vorinostat]
In short: as §1

citarinostat = compound: O=C(CCCCCCNC(=O)c1cnc(N(c2ccccc2)c2ccccc2Cl)nc1)NO [citarinostat]
In short: as §1

silmitasertib = compound: O=C(O)c1ccc2c(c1)nc(Nc1cccc(Cl)c1)c1ccncc12 [silmitasertib]
In short: as §1

[10] = compound: O=C1NC(=O)C(c2cnc3ccccn23)=C1c1cn2c3c(cc(F)cc13)CN(C(=O)N1CCCCC1)CC2
In short: as §1

[11] = compound: c1cc(OCCN2CCCCC2)cc(-c2n[nH]c3ccc(-c4nnc[nH]4)cc23)c1
In short: as §1

Measured: log2 fold change

STIM1 (UniProt Q13586)
inactive: bafetinib -0.143 | [1] 0 | nilotinib 0.002 | [2] -0.01 | dasatinib -0.006 | [3] -0.025 | [4] 0.028 | [5] 0.01 | tipifarnib 0.012 | mubritinib 0.016 | [6] -0.032 | [7] -0.074 | [8] -0.075 | [9] -0.117 | entinostat 0.011 | vorinostat 0.022 | citarinostat -0.013 | silmitasertib 0.007 | [10] -0.054 | [11] -0.04

SRP68 (UniProt Q9UHB9)
inactive: bafetinib 0.043 | [1] 0.054 | nilotinib -0.118 | [2] -0.063 | dasatinib -0.098 | [3] 0.055 | [4] -0.026 | [5] -0.08 | tipifarnib -0.119 | mubritinib 0.012 | [6] -0.068 | [7] -0.08 | [8] -0.094 | [9] -0.035 | entinostat 0.101 | vorinostat 0.08 | citarinostat 0.095 | silmitasertib 0.08 | [10] 0.096 | [11] -0.062

SREK1 isoform 2 (UniProt Q8WXA9)
Chain of UniProt Q8WXA9 (Q8WXA9 whole entry, looked up): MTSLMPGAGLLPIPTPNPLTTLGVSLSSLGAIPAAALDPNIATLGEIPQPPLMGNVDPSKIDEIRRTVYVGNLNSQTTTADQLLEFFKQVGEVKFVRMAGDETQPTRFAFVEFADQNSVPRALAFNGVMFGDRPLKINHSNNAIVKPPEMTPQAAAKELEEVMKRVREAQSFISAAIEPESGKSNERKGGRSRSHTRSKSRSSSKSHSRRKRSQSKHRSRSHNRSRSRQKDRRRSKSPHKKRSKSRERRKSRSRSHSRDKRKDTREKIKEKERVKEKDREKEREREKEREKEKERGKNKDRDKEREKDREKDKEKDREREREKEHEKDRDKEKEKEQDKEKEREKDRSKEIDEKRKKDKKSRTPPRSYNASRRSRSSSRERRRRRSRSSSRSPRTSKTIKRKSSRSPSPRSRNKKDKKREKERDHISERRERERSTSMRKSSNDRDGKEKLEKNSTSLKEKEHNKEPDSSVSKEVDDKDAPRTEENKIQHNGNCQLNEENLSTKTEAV
inactive: bafetinib 0.07 | [1] 0.015 | nilotinib 0.156 | dasatinib -0.095 | [3] 0.005 | [4] -0.006 | [5] -0.11 | tipifarnib 0.031 | mubritinib 0.063 | [6] 0.194 | [7] -0.068 | [8] 0.03 | [9] -0.208 | entinostat 0.012 | vorinostat 0.05 | citarinostat 0.129 | silmitasertib -0.148 | [10] 0.059 | [11] -0.213
active: [2] -0.593

SLC4A2 (UniProt P04920)
Chain of UniProt P04920 (P04920 whole entry, looked up): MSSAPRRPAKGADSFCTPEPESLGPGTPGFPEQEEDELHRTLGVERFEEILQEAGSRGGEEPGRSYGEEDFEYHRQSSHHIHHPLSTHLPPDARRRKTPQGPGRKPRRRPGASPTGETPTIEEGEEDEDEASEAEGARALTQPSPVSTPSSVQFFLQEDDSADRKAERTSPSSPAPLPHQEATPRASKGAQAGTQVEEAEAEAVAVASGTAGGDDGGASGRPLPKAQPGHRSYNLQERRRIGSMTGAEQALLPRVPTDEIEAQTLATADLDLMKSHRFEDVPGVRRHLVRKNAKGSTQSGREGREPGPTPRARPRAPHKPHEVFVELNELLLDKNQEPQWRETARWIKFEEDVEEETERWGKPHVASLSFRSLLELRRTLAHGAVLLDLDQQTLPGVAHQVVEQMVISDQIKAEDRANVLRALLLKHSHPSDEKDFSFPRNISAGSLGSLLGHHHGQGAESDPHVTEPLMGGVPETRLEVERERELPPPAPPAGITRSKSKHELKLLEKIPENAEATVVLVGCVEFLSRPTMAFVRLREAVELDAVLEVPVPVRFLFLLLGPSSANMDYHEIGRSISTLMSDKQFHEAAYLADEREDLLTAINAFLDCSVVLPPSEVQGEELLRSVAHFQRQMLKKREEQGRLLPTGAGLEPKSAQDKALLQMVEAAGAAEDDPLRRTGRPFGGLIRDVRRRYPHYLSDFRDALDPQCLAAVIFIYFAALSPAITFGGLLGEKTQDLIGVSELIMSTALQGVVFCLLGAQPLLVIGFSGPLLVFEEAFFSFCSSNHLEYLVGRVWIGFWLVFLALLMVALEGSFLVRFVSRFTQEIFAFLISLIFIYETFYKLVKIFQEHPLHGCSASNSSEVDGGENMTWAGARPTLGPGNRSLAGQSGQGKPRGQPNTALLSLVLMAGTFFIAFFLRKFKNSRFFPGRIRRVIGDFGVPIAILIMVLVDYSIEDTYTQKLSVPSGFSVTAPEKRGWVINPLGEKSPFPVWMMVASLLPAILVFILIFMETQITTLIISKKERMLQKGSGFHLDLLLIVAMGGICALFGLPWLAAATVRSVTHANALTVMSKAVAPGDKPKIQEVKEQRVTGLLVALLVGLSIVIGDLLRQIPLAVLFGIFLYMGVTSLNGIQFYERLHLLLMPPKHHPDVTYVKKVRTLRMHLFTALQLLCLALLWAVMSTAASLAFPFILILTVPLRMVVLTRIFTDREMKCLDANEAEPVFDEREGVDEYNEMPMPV
active: [8] -0.204
inactive: bafetinib -0.101 | [1] -0.037 | nilotinib 0.027 | [2] -0.165 | dasatinib -0.125 | [3] 0.043 | [4] 0.023 | [5] -0.045 | tipifarnib -0.068 | mubritinib 0.029 | [6] -0.048 | [7] -0.055 | [9] -0.123 | entinostat 0.028 | vorinostat 0.023 | citarinostat -0.072 | silmitasertib 0.019 | [10] 0.016 | [11] -0.084

TELO2 (UniProt Q9Y4R8)
Chain of UniProt Q9Y4R8 (Q9Y4R8 whole entry, looked up): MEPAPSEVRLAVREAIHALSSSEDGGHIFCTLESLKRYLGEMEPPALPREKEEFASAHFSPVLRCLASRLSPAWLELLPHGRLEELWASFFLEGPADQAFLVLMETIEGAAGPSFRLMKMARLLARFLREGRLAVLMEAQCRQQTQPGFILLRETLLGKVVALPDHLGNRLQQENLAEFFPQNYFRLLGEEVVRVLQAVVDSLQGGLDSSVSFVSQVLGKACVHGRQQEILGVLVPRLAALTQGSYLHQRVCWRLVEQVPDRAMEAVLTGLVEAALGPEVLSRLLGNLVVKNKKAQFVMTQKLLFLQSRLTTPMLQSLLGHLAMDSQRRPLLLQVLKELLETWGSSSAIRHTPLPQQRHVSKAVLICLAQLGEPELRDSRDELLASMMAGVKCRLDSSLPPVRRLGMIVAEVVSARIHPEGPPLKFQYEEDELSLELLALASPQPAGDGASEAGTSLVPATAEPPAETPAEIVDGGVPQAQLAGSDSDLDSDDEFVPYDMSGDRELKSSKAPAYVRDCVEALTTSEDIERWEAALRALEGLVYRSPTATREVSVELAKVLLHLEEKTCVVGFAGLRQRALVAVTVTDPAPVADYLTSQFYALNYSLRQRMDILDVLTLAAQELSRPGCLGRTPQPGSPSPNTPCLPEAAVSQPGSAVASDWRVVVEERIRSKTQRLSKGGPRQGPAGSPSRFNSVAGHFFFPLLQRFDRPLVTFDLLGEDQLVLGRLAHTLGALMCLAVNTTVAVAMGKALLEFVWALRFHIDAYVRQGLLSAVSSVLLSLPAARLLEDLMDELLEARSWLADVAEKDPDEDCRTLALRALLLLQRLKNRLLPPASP
inactive: bafetinib 0.069 | [1] 0.158 | nilotinib -0.023 | [2] -0.041 | dasatinib -0.039 | [3] 0.039 | [4] -0.058 | [5] 0.046 | tipifarnib -0.185 | mubritinib 0.103 | [6] -0.039 | [7] -0.1 | [8] -0.207 | [9] 0.037 | entinostat 0.039 | vorinostat 0.137 | citarinostat 0.009 | silmitasertib 0.067 | [10] 0.117 | [11] -0.075

SPECC1 (UniProt Q5M775)
inactive: bafetinib -0.102 | [1] -0.1 | nilotinib -0.108 | [2] -0.133 | dasatinib -0.067 | [3] 0.063 | [4] -0.035 | [5] 0.089 | tipifarnib 0.028 | mubritinib 0.044 | [6] -0.126 | [7] -0.053 | [8] -0.124 | [9] -0.132 | entinostat -0.007 | vorinostat 0 | citarinostat -0.213 | silmitasertib 0.08 | [10] -0.06 | [11] -0.091

SUN2 (UniProt Q9UH99)
Chain of UniProt Q9UH99 (Q9UH99 whole entry, looked up): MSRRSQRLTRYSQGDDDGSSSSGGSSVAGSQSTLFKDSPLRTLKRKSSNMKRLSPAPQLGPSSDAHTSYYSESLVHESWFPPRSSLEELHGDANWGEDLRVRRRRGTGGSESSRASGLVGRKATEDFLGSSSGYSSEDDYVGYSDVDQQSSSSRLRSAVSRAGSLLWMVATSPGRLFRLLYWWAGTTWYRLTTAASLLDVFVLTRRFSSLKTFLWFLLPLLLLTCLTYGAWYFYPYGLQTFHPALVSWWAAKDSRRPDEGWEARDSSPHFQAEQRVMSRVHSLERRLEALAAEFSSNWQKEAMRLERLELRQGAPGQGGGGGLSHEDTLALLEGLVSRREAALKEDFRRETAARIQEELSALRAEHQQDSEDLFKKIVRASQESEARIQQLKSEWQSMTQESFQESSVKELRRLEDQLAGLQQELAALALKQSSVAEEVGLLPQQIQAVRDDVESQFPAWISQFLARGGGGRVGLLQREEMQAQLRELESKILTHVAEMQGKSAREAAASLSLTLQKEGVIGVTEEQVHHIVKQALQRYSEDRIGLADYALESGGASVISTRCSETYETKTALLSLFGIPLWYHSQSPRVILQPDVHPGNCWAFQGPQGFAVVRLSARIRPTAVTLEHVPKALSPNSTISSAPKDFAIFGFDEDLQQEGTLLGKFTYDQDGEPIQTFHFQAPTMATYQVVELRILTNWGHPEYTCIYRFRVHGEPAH
inactive: bafetinib -0.04 | [1] 0.016 | nilotinib -0.007 | [2] -0.036 | dasatinib 0.004 | [3] -0.071 | [4] -0.052 | [5] -0.008 | tipifarnib 0.013 | mubritinib -0.064 | [6] 0.002 | [7] 0.011 | [8] -0.054 | [9] -0.03 | entinostat 0.054 | vorinostat 0.018 | citarinostat 0.019 | silmitasertib 0.007 | [10] 0.097 | [11] -0.087

TBC1D15 isoform 3 (UniProt Q8TC07)
Chain of UniProt Q8TC07 (Q8TC07 whole entry, looked up): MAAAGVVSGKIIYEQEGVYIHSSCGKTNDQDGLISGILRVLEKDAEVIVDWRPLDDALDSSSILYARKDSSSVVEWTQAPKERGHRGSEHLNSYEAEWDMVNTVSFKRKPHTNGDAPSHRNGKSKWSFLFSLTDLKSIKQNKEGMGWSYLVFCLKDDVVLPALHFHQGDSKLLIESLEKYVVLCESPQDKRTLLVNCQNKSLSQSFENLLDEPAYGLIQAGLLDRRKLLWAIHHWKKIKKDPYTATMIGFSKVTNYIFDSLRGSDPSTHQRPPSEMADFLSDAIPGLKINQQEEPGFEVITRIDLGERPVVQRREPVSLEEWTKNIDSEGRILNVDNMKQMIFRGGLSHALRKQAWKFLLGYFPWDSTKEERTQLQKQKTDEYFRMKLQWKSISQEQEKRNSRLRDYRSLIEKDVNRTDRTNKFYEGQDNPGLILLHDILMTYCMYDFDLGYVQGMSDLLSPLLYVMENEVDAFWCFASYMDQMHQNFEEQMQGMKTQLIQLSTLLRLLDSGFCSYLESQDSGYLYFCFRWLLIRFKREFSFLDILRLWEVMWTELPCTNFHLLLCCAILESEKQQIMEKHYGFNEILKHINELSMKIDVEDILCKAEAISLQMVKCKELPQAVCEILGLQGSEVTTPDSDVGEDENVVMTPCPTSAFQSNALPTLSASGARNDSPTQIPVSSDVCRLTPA
inactive: bafetinib -0.026 | [1] 0.059 | nilotinib -0.116 | [2] -0.098 | dasatinib -0.133 | [3] -0.004 | [4] -0.052 | [5] 0.011 | tipifarnib -0.134 | mubritinib 0.054 | [6] -0.013 | [7] -0.086 | [8] -0.202 | [9] -0.033 | entinostat 0.118 | vorinostat 0.101 | citarinostat 0.036 | silmitasertib 0.071 | [10] -0.008 | [11] -0.059

SPTBN4 (UniProt Q9H254)
inactive: bafetinib -0.036 | [1] -0.044 | nilotinib -0.167 | [2] 0.027 | dasatinib 0.017 | [3] -0.04 | [4] -0.014 | [5] 0.03 | tipifarnib -0.09 | mubritinib 0.066 | [6] 0 | [7] -0.09 | [8] -0.095 | [9] 0.033 | entinostat 0.014 | vorinostat 0.026 | citarinostat 0.05 | silmitasertib 0.062 | [10] 0.129 | [11] -0.013

TBCD (UniProt Q9BTW9)
inactive: bafetinib -0.064 | [1] 0.029 | nilotinib -0.101 | [2] -0.078 | dasatinib -0.086 | [3] -0.025 | [4] 0.007 | [5] 0.025 | tipifarnib -0.038 | mubritinib -0.039 | [6] 0.003 | [7] -0.057 | [8] -0.146 | [9] -0.03 | entinostat 0.03 | vorinostat -0.013 | citarinostat 0.028 | silmitasertib 0.039 | [10] -0.001 | [11] -0.063

TFR2 (UniProt Q9UP52)
inactive: [1] -0.012 | nilotinib 0.012 | [2] -0.074 | dasatinib 0.006 | [3] -0.026 | [4] -0.019 | [5] 0.054 | tipifarnib 0.025 | mubritinib 0.041 | [6] -0.039 | [7] -0.004 | [9] 0.007 | entinostat 0.007 | vorinostat 0.002 | citarinostat 0.033 | silmitasertib -0.001 | [10] -0.035 | [11] -0.067
active: bafetinib -0.226 | [8] -0.601

STEAP3 isoform 2 (UniProt Q658P3)
Chain of UniProt Q658P3 (Q658P3 whole entry, looked up): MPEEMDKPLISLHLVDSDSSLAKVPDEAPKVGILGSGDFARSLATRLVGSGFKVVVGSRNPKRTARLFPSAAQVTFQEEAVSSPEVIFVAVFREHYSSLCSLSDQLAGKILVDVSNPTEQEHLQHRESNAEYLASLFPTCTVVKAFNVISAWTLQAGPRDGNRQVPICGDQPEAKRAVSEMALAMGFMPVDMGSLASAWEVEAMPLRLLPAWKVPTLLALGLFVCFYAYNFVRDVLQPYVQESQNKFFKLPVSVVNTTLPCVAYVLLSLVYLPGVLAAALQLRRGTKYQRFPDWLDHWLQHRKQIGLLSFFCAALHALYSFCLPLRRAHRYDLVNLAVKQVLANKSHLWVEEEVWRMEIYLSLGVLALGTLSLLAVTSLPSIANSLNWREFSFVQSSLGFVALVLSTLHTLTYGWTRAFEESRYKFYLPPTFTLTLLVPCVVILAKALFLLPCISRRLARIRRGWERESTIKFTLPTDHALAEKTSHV
inactive: bafetinib -0.044 | [1] 0.058 | nilotinib -0.001 | [2] -0.061 | dasatinib -0.028 | [3] 0.03 | [4] 0.039 | [5] 0.11 | tipifarnib -0.085 | mubritinib -0.034 | [6] -0.13 | [7] 0.076 | [8] -0.042 | [9] -0.006 | entinostat 0.008 | vorinostat 0.086 | citarinostat 0.013 | silmitasertib 0 | [10] -0.028 | [11] -0.082

SNW1 (UniProt Q13573)
Chain of UniProt Q13573 (Q13573 whole entry, looked up): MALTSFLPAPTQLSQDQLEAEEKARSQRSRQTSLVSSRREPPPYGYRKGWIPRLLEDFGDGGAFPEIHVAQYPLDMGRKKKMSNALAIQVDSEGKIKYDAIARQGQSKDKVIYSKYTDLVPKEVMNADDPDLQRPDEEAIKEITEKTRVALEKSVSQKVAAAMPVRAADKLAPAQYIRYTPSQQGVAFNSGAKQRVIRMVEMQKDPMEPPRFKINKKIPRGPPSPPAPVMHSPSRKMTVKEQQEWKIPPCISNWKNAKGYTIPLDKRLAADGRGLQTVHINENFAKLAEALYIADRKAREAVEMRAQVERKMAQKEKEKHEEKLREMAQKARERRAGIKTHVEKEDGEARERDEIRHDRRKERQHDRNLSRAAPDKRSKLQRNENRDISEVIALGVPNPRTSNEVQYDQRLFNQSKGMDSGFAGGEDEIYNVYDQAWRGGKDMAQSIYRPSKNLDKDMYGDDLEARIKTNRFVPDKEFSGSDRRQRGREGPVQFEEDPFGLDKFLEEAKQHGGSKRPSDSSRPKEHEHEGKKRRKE
inactive: bafetinib -0.049 | [1] -0.071 | nilotinib 0.004 | [2] 0.067 | dasatinib 0.027 | [3] 0.088 | [4] -0.055 | [5] -0.043 | tipifarnib 0.026 | mubritinib -0.006 | [6] 0.034 | [7] 0.019 | [8] 0.017 | [9] 0.02 | entinostat -0.056 | vorinostat -0.044 | citarinostat -0.019 | silmitasertib 0.062 | [10] 0.05 | [11] -0.05
